Assay results: PubChem BioAssay AID434931 (National Center for Advancing Translational Sciences (NCATS), 2010)
Records with an inconclusive call do not appear. Calls of active or inactive are those of the source. Calls come from the whole dose curve; as a rule, active = well fitted inhibition curve with a large enough effect; inconclusive = small, poorly fitted or top-dose-only effect, or another doubt; inactive = no such curve, though single readings can be large or run the other way.

Molecular target: Neuropeptide S receptor (Homo sapiens) (UniProt Q6W5P4)
Experiment: Confirmation Concentration-Response Assay for Antagonists of the Neuropeptide S Receptor: Robust Characterization of Calcium Signal Transduction
Details: CHO-NPSR cells, NPS-induced calcium fluorescence (FDSS); series mostly up to 31.6 µM

Chain of Neuropeptide S receptor (Homo sapiens) (Q6W5P4 whole entry, looked up): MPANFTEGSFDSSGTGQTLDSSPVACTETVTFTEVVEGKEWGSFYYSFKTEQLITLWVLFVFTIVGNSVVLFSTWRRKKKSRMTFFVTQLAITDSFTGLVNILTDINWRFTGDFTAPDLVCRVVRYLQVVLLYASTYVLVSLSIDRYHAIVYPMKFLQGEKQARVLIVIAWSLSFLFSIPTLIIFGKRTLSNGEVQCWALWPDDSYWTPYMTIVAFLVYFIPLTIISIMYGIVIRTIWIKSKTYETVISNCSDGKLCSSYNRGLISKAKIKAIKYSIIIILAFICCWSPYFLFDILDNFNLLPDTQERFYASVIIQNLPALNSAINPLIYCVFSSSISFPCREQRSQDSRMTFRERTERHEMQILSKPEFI

Structure (SMILES)	Potency
COc1cccc(C2C(C#N)=C(NC(=O)NCc3ccccc3)Oc3ccc4ccccc4c32)c1 (stereo unspecified)	inactive
COc1ccc(C2c3ccc(OCc4ccccc4)cc3Oc3ncn(CCN4CCOCC4)c(=N)c32)cc1OC (stereo unspecified)	11000 nM (active)
COc1cccc(C2c3c(ncn(-c4ccccc4C#N)c3=N)Oc3ccc4ccccc4c32)c1 (stereo unspecified)	3100 nM (active)
COc1cccc(C2C(C#N)=C(NC(=O)CCc3ccccc3)Oc3ccc4ccccc4c32)c1 (stereo unspecified)	inactive
COc1ccc(C2c3c(ncn(Cc4ccccc4)c3=N)Oc3ccc4ccccc4c32)cc1OC (stereo unspecified)	619 nM (active)
O=C(CCc1ccccc1)Nc1ncnc2c1C(c1ccccc1)c1c(ccc3ccccc13)O2 (stereo unspecified)	1960 nM (active)
CCOc1ccc(C2c3c(ncn(-c4ccccc4)c3=N)Oc3ccc4ccccc4c32)cc1OCC (stereo unspecified)	2460 nM (active)
COc1cccc(C2c3c(ncn(-c4ccccc4Cl)c3=N)Oc3ccc4ccccc4c32)c1 (stereo unspecified)	4380 nM (active)
COc1cccc(C2c3c(ncn(-c4ccc5c(c4)OCO5)c3=N)Oc3ccc4ccccc4c32)c1 (stereo unspecified)	43.8 nM (active)
COc1cccc(C2c3c(ncn(-c4ccccn4)c3=N)Oc3ccc4ccccc4c32)c1 (stereo unspecified)	4920 nM (active)
COc1ccc(C2c3c(n(CCCc4ccccc4)cnc3=N)Oc3ccc4ccccc4c32)cc1OC (stereo unspecified)	4920 nM (active)
N=c1c2c(ncn1-c1ccccc1)Oc1ccc3ccccc3c1C2c1ccc2c(c1)CCO2 (stereo unspecified)	124 nM (active)
N=c1c2c(ccn1CCCCc1ccccc1)Oc1ccc3ccccc3c1C2c1ccccc1 (stereo unspecified)	inactive
COc1cccc(C2c3c(ncn(-c4cccnc4)c3=N)Oc3ccc4ccccc4c32)c1 (stereo unspecified)	1740 nM (active)
COc1cccc(C2c3c(ncn(-c4ccc(C)cc4)c3=N)Oc3ccc4ccccc4c32)c1 (stereo unspecified)	2460 nM (active)
COc1ccc(C2c3c(nc(Cc4ccccc4)[nH]c3=O)Oc3ccc4ccccc4c32)cc1OC (stereo unspecified)	inactive
